# This is part of a sample that, as a whole, favours compounds with a hit. Of some 83,000 tested, about 20% had one in any assay.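 Percent growth is the endpoint: 0 to 100 indicates growth inhibition (40 means 60% inhibition), 0 means no net growth, and negative values indicate cell death.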 A number with no mark means an inactive call. Active and inactive are the calls of the source. Rule for the calls: active = growth percent below 10; inactive = the rest.
# System: U251 CNS
# Test: NCI-60 one-dose screen, 48 h (100 = growth as untreated, 0 = no growth, -100 = all killed)
# Conditions: 10 µM
row,Compound,growth
1,O=[N+]([O-])c1ccc(CO)cc1,105%
2,COc1cc(CN)ccc1O,96%
3,CC(=O)OCC1OC(OC2=C(CC=C(C)C)C(=O)c3ccccc3C2=O)C(OC(C)=O)C(OC(C)=O)C1OC(C)=O (stereo not given),8.23% (active)
4,CC(=O)OCC1CCCO1 (stereo not given),103%
5,OC1OC(COC(c2ccccc2)(c2ccccc2)c2ccccc2)C(O)C(O)C1O (stereo not given),91%
6,CC(C)(N)COS(=O)(=O)O,103%
7,CN(C)c1ccc(C(c2ccc(O)cc2)c2ccc(N(C)C)cc2)cc1,98.5%
8,Nc1ccccc1SC(CC(=O)c1ccccc1)c1c(Cl)cccc1Cl (stereo not given),27%
9,O=C(O)CSCSCC(=O)O,94.3%
10,NC(CSC(c1ccccc1)(c1ccccc1)c1ccccc1)C(=O)O (stereo not given),14.1%
11,CCCCC1C(=O)N(c2ccccc2)N(c2ccccc2)C1=O,105%
12,CCCC[P+](c1ccccc1)(c1ccccc1)c1ccccc1,30.1%
13,COc1ccc(C(=O)C(Br)C(Br)C(=O)O)cc1 (stereo not given),104%
14,CCOC(=O)c1coc(C(=O)OCC)c1C(=O)OCC,102%
15,Nc1ccc(N)c([N+](=O)[O-])c1,107%
16,Cc1ccccc1C1N=C2Oc3ccccc3C=C2C(=O)N1 (stereo not given),63.8%

# System: PC-3 prostate
# Test: as above
# Conditions: 10 µM
row,Compound,growth
1,Cc1c(O)cnc2nn(-c3ccccc3)c(=N)n12,119%
2,CC[N+](C)(CC)CCO,102%
3,CCOC(=O)C/C(C)=N\O,96.8%
4,COc1cc(CCN=Cc2ccccc2O)c([N+](=O)[O-])cc1OC,98.9%
5,O=[N+]([O-])c1ccc(CO)cc1,97.2%
6,O=C(Nc1ccccc1C(=O)NCC1CC1)c1cccs1,94.6%
7,COc1cc(CN)ccc1O,100%
8,CC(=O)OCC1OC(OC2=C(CC=C(C)C)C(=O)c3ccccc3C2=O)C(OC(C)=O)C(OC(C)=O)C1OC(C)=O (stereo not given),-6.07% (active)
9,O=[N+]([O-])c1ccccc1S(=O)c1ccccc1[N+](=O)[O-],81.1%
10,CC(=O)OCC1CCCO1 (stereo not given),108%
11,CC(C(=O)O)(C1CCCCC1)C1(O)CCCCC1 (stereo not given),94.9%
12,COc1cc(/C=C/C(=O)c2ccccc2)cc(OC)c1OC,58%
13,O=C1OC(c2ccc(F)cc2)CC1CN1CCOCC1 (stereo not given),88.9%
14,O=C(NCCNC(=O)c1ccc(Cl)cc1Cl)c1ccc(Cl)cc1Cl,84.5%
15,C=CCCCCCCCCCOC(C)=O,95.2%
16,O=C(NCc1ccco1)Nc1c(Cl)cc(Cl)cc1Cl,91.6%
17,CCOC(=O)C1=C(Nc2ccc(Br)cc2)C(=O)N(CC)C1,101%

row,Compound,growth
1,CN(C)c1ccc(C(c2ccc(O)cc2)c2ccc(N(C)C)cc2)cc1,88.7%
2,S=C1NCc2cncnc2N1,96.1%
3,C/C(=N\NC(=O)c1ccccc1N)c1ccccc1O,50.3%
4,CC(C)(C)n1nc(C2CC2)c(Br)c1NC(=O)c1ccccc1F,91.5%
5,O=C(O)CCC(NC(=O)OCc1ccccc1)C(=O)O (stereo not given),97%
6,O=C(O)CSCSCC(=O)O,103%
7,NC(CSC(c1ccccc1)(c1ccccc1)c1ccccc1)C(=O)O (stereo not given),19.7%
8,CCCCC1C(=O)N(c2ccccc2)N(c2ccccc2)C1=O,98.9%
9,CCCC[P+](c1ccccc1)(c1ccccc1)c1ccccc1,26.8%
10,CC(CN1CCCCC1)NC(=O)c1scnc1-c1ccccc1 (stereo not given),92.9%
11,COc1ccc(C(=O)C(Br)C(Br)C(=O)O)cc1 (stereo not given),110%
12,O=C(OCC(O)C1OC(c2ccccc2)OC(COC(=O)c2ccccc2)C1O)c1ccccc1 (stereo not given),83.5%
13,COc1ccc(/C(C#N)=C2C=C/C(=N/O)c3ccccc3\2)cc1,12.8%
14,Nc1ccc(N)c([N+](=O)[O-])c1,102%
15,Cc1ccccc1C1N=C2Oc3ccccc3C=C2C(=O)N1 (stereo not given),16.3%
16,O=C(Nc1ccccc1)OCCc1ccccc1,91%
17,Cc1cc(/C=C/c2ccc3cc(N(C)C)ccc3[n+]2C)c(C)n1-c1ccccc1,-7.89% (active)

# Reference: PubChem BioAssay (NCI)
